Data from PubChem BioAssay (NCATS).
Records with an inconclusive call do not appear. A call without a number means that no potency is given here. Active and inactive are the calls of the source. Calls follow the shape of the dose curve; as a rule, active = well fitted inhibition curve with a large enough effect; inconclusive = small, poorly fitted or top-dose-only effect; inactive = flat fitted curve, though single readings scatter.
Potency is read from the fitted curve at half-maximal effect.

The compounds below were run on CP286 (assay: qHTS profiling for inhibitors of Plasmodium falciparum proliferation (AID 504749; also: nearly all actives have a fitted effect of over 60% in size)). Conditions: P. falciparum in erythrocytes, SYBR Green DNA, 72 h; series mostly up to 28.7 µM.
How it was run: (§1)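 Quantitative HTS: compounds pinned into medium, infected erythrocytes added (0.3% parasitemia, 2.5% hematocrit), 72 h culture at 37 C under 5% CO2. Saponin/Triton lysis with SYBR Green I, overnight RT, then fluorescence read.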
With CN(C)CCCN1c2ccccc2C(C)(C)c2ccccc21 the Potency was “inactive”.
With IC(I)I the Potency was “inactive”.
In the case of CC[C@@]1(O)C(=O)OCc2c1cc1n(c2=O)Cc2cc3c([N+](=O)[O-])cccc3nc2-1, the Potency was 4.47 µM (active).
In the case of CCCCCCCC(=O)O, the Potency was “inactive”.
For NC(=O)c1ncn(C2OC(CO)C(O)C2O)n1 (stereo not drawn), the Potency was “inactive”.
In the case of CN=C(NC#N)Nc1ccc(C2=NNC(=O)C[C@@H]2C)cc1, the Potency was “inactive”.
With COC(=O)[C@H]1[C@H]2CC3c4[nH]c5ccccc5c4CCN3C[C@@H]2CC[C@@H]1O (stereo partly drawn) the Potency was “inactive”.
With CC(C)=O the Potency was “inactive”.
With COC(=O)C1=C(C#N)NC(C)=C(C(=O)OC(C)C)C1c1cccc([N+](=O)[O-])c1 (stereo not drawn) the Potency was 10 µM (active).
With CCCCCCOc1ccc(C(=N)N(CCCC)CCCC)c2ccccc12 the Potency was 2.82 µM (active).
With CCOC(=O)C1=CC2(CC)CCCN3CCc4c(n1c1ccccc41)C32 (stereo not drawn) the Potency was 11.2 µM (active).
For CCCCCC(CC)COC(=O)CC(C(=O)OCC(CC)CCCC)S(=O)(=O)O (stereo not drawn), the Potency was “inactive”.

The compounds below were run on CP291 in the same assay as above. Conditions: P. falciparum in erythrocytes, SYBR Green DNA, 72 h; series mostly up to 28.7 µM.
How it was run: as §1
For CC1(C)C(C=C(Cl)Cl)C1C(=O)OCc1cccc(Oc2ccccc2)c1 (stereo not drawn), the Potency was “inactive”.
With CC1=C(/C=C/C(C)=C/C=C/C(C)=C/CO)C(C)(C)CCC1 the Potency was “inactive”.
With CCN(CC)CCOc1ccc(-c2nc3cc(Cl)ccc3s2)cc1 the Potency was “inactive”.
With CC(Cc1ccc(O)c(O)c1)C(C)Cc1ccc(O)c(O)c1 (stereo not drawn) the Potency was “inactive”.
CC[C@@]1(O)C(=O)OCc2c1cc1n(c2=O)Cc2cc3c([N+](=O)[O-])cccc3nc2-1 was tested, and the Potency was 12 µM (active).
In the case of CCCCC(CC)COC(=O)CC(C(=O)OCC(CC)CCCC)S(=O)(=O)O (stereo not drawn), the Potency was “inactive”.
With C=C1C(=CC=C2CCC[C@@]3(C)[C@@H]2CC[C@H]3[C@H](C)CCCC(C)C)C[C@@H](O)C[C@@H]1O the Potency was “inactive”.
For Clc1cc(Cl)c(OCC#CI)cc1Cl, the Potency was 8.49 µM (active).
O=C(Nc1cccc(C(F)(F)F)c1)c1cc(Br)cc(Br)c1O was tested, and the Potency was 12 µM (active).
O=C1CSC2(CCN(CCCN3c4ccccc4Sc4ccc(Cl)cc43)CC2)N1 was tested, and the Potency was 13.5 µM (active).
In the case of C#C[C@]1(O)CC[C@H]2[C@@H]3CCC4=CCCC[C@@H]4[C@H]3C(=C)C[C@@]21CC, the Potency was “inactive”.
For CCOC(=O)C1=C(C)NC(C)=C(C(=O)OCC)C1c1ccccc1C=CC(=O)OC(C)(C)C, the Potency was 12 µM (active).
For O=C(O)c1cc(=O)c2c3nc4ccccc4oc-3cc(=O)c2[nH]1, the Potency was “inactive”.
Nc1c(Br)cc(Br)cc1CNC1CCC(O)CC1 (stereo not drawn) was tested, and the Potency was “inactive”.
In the case of CC(C)=O, the Potency was “inactive”.
With COC(=O)C1=C(C#N)NC(C)=C(C(=O)OC(C)C)C1c1cccc([N+](=O)[O-])c1 (stereo not drawn) the Potency was 16.9 µM (active).
